A selection: hits, their analogues and other compounds. The true share with any hit is near 3.6%.
Giardia FBPA inh-1 = Giardia lamblia aldolase inhibition | A8B2U2 | purified Giardia FBPA | Potency, µM (series often up to 59.6 µM), inactives show at the highest dose activity, negative = inhibition, hits mostly inhibitors | 0.71% of 290,000 active; further: nearly all actives have a fitted effect of over 55% in size
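40 nM FBPA preincubated 10 min at RT with compound (up to 57.5 uM final), then substrate plus GAPDH/TPI/NAD/arsenate coupling and diaphorase/resazurin added. Fluorescence read after 20 min at RT, 525/598 nm.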
Sm TGR inh = S. mansoni TGR enzyme inhibition; Q962Y6; purified TGR, DTNB reduction, TNB absorbance 405 nm; Potency, µM (series often up to 114 µM), without a hit: at the highest dose activity change, negative = inhibition, most hits filed as inhibitors; 3% of 360,000 active; AID 485364; further: nearly all actives have a fitted effect of over 60% in size
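First, TGR (20 nM dispensed) and NADPH were mixed with compound. Second, a 15 min room-temperature incubation followed. Third, further NADPH and then DTNB were added to start the reaction. Finally, TNB absorbance was monitored kinetically.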
AmpC no deterg = AmpC beta-lactamase inhibition without detergent | Potency, µM (doses to about 57.1 µM), for inactives: at the highest dose activity change, negative = inhibition, hits mostly inhibitors | AmpC nitrocefin hydrolysis, absorbance 480 nm, 0.0001% Triton | 0.52% of 330,000 active | AID 485341;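 further: plate controls were no compound for no effect and no enzyme for full effect; nearly all actives have a fitted effect of over 20% in size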
Target sequence (P00811 whole entry, looked up): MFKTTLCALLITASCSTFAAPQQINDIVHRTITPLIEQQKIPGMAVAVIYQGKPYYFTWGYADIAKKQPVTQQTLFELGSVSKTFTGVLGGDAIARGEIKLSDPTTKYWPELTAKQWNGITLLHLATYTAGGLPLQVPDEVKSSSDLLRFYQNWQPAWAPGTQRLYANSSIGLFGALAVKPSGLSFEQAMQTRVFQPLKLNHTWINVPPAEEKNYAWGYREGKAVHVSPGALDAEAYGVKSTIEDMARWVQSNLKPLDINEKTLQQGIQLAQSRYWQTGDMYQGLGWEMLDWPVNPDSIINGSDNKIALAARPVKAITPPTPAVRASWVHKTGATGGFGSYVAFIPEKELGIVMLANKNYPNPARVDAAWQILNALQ
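AmpC (5.3 nM in the dispensed reagent) in 20 mM phosphate pH 7.0 with 0.01% (detergent screen) or 0.0001% Triton X-100 was preincubated with compounds for 15 min at room temperature. Nitrocefin was then added from an 800 uM solution, and hydrolysis was followed at 480 nm.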
AmpC inh detg = inhibitors of E. coli AmpC beta-lactamase with detergent; P00811; AmpC hydrolysis of nitrocefin, absorbance 480 nm, 0.01% Triton; Potency, µM (highest dose often 114 µM), for inactives: at the highest dose activity change, negative = inhibition, most hits filed as inhibitors; 0.041% of 370,000 active; AID 485294;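 further: 0% = no-compound wells and -100% = no-enzyme wells; nearly all actives have a fitted effect of over 25% in size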
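20 mM phosphate pH 7.0 + 0.01% (detergent screen) or 0.0001% Triton X-100; 5.3 nM AmpC reagent; cpd preinc 15 min RT; nitrocefin (800 uM stock) to start; A480 q20 s × 4 min; Activity was normalised to no-enzyme and no-compound control wells.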
Giardia growth = inhibitors of Giardia lamblia growth | shares compounds with Giardia FBPA inh-1 | Giardia lamblia trophozoite growth inhibition | Potency, µM (top dose mostly 57.5 µM), inactives show at the highest dose activity change, negative = inhibition, actives largely listed as inhibitors | 5% of 1,500 active | AID 2785;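 further: trophozoites exposed to compound for 48 h at 37 °C; nearly all actives have a fitted effect of over 70% in size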
Mammalian tox = mammalian cytotoxicity of Giardia aldolase inhibitor hits. shares compounds with Giardia FBPA inh-1. mammalian cell viability counter-screen, qHTS. Potency, µM (doses to about 57.5 µM), without a hit: at the highest dose viability change, negative = toxicity, most hits filed as inhibitors. 4% of 1,500 active. AID 2786;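 further: Chinese hamster ovary cells used as mammalian cytotoxicity surrogate; viability measured as cellular ATP by luminescence; compound exposure lasted 48 h before reading; nearly all actives have a fitted effect of over 60% in size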
Giardia FBPA inh-2 = confirmation of Giardia fructose-bisphosphate aldolase inhibitors | shares compounds with Giardia FBPA inh-1 | purified Giardia aldolase enzyme activity, qHTS | Potency, µM (highest dose often 57.5 µM), without a hit: at the highest dose activity change, negative = inhibition, hits mostly inhibitors | 5% of 1,500 active; further: nearly all actives have a fitted effect of over 45% in size
Rabbit aldolase = blocks rabbit muscle aldolase in Giardia aldolase selectivity test; Rabbit muscle FBPA enzyme inhibition, selectivity counter-screen; shares compounds with Giardia FBPA inh-1; AID 2794; Potency, µM (top dose mostly 57.5 µM), for inactives: top-dose activity, negative = inhibition, most hits filed as inhibitors; 4% of 1,500 active; further: nearly all actives have a fitted effect of over 60% in size
GAPDH counter = GAPDH inhibition flagged for Giardia aldolase hits; shares compounds with Giardia FBPA inh-1; GAPDH coupling enzyme counterscreen, biochemical, qHTS; Potency, µM (series often up to 57.5 µM), without a hit: top-dose activity change, negative = inhibition, actives largely listed as inhibitors; 6% of 1,500 active; further: nearly all actives have a fitted effect of over 55% in size
An asterisk follows results filed as active; ? = inconclusive; nt = no result shown; [ ] = remark or other dose. The call rests on the fitted dose curve; in most records, active means well fitted curve in the direction sought with a large enough effect; inconclusive means small, poorly fitted or top-dose-only effect, or another doubt; inactive means no such curve, though single readings can be large; an effect the other way counts as inactive or inconclusive. Unless noted, on the % scale 0 is the no-effect control and ±100 the full control effect; potency means the concentration at half of the fitted maximal effect.

SMILES	Giardia FBPA inh-1	Sm TGR inh	AmpC no deterg	AmpC inh detg	Giardia growth	Mammalian tox	Giardia FBPA inh-2	Rabbit aldolase	GAPDH counter
N#Cc1ccc(C(=O)NCC2CCCCC2)cc1	-1.1%	11.1%	-10.2%	1.8%	nt	nt	nt	nt	nt
Cc1cc(=O)n2cccc(O)c2n1	19.9µM*	nt	-5.5%	-7.2%	125.9%	-1.6%	-28.4%	?	?
COc1ccc(Nc2cc(C)c3ccc(O)cc3n2)cc1	-24.9%	8.2%	-33.2%	-6.5%	-1.4%[38.3 µM]	11.9%	?	?	?
CCCCOc1ccc(CNC(=O)C2COc3ccc(OC)cc3C2)cc1 (stereo unspecified)	nt	3.3%	nt	6.7%	nt	nt	nt	nt	nt
NNc1nc2c(-c3ccc(Cl)cc3)nnn2c2ccccc12	14.1µM*	-0.3%	-33.3%	?	?	?	-14.1%	-18.8%	-12.9%
C=Cc1ccc(CN2C(=O)c3ccccc3Sc3ccc(C(=O)OCc4ccco4)cc32)cc1	nt	28.0%	nt	11.8%	nt	nt	nt	nt	nt
C[C@H](NC(=O)[C@H]1N2C(=O)c3ccccc3C2SC1(C)C)C(=O)N1CCN(C)CC1 (stereo partly specified)	-5.1%	-21.8%	5.3%	-1.5%	nt	nt	nt	nt	nt
O=S(=O)(Nc1cccc(C(F)(F)F)c1)c1cccnc1	6.0%	-3.7%	-26.1%	-2.2%	nt	nt	nt	nt	nt
CCOC(=O)C1CCN(Cc2ccccn2)CC1	17.8µM*	-8.6%	-3.3%	-13.9%	?	-2.3%	-0.3%	11.0%	5.1%
COc1cc(CN2CCN(Cc3ccc([N+](=O)[O-])cc3)CC2)c([N+](=O)[O-])cc1OC	12.6µM*	5.8%	-1.4%[11.4 µM]	?	-17.2%	8.7%	?	-23.2%	-10.7%
COc1cc2cc(CCCOC(=O)c3ccc(F)cc3)oc(=O)c2cc1OC	nt	?	39.7%	-0.6%	nt	nt	nt	nt	nt
CCN1CCc2c(sc(NC(=O)Cc3ccccc3)c2C(=O)OC)C1	14.1µM*	-6.9%	-1.4%	-3.4%	4.8%[10.4 µM]	3.9%	8.9%	12.3%	15.6%
O=C(Nc1ccc(N2CCN(C(=O)c3ccco3)CC2)cc1)C(c1ccccc1)c1ccccc1	-2.9%	28.2%	14.2%	-8.3%	nt	nt	nt	nt	nt
COc1cccc(C(=O)N2CCN(Cc3ccccn3)CC2)c1	25.1µM*	-13.0%	-1.2%	?	65.8%	11.4%	2.8%	-2.8%	-26.4%
C=CCNC(=S)Nc1ccccc1-c1nnc2n1CCCCC2	12.6µM*	-15.0%	-3.6%	-8.7%	10.2%[10.4 µM]	-2.1%	0.5%	3.5%	18.5%
S=C1NCCOCCNC(=S)NCCOCCOCCOCCN1	4.46µM*	2.6%	-4.9%	-11.8%	-21.2%[38.3 µM]	-0.6%	6.9%	5.3%	1.3%
C[C@H](NC(=O)[C@H]1N2C(=O)c3ccccc3C2SC1(C)C)C(=O)N1CCCCC1 (stereo partly specified)	20µM*	1.0%	19.7%	-0.5%	16.1%	5.9%	-14.1%	-10.9%	?
CC1=NN(C(N)=S)C(C)(C)C1	11.2µM*	18.7%	-0.2%	-6.4%	-12.8%	16.6%	1.9%	9.8%	9.5%
CCS(=O)(=O)N1CCC(n2c(C(F)(F)F)nc3cccnc32)CC1	nt	-0.7%	nt	2.6%	nt	nt	nt	nt	nt
NC(=O)c1c(NC(=O)c2ccccc2)sc2c1CCN(Cc1ccccc1)C2	15.8µM*	-17.5%	-17.4%	-7.3%	?	-17.3%	0.5%	1.8%	9.9%
